Laboratory results as given in the supplement of paper PMC13380429.

System: Vero E6 infected with SARS-CoV-2
Assay: inhibition of SARS-CoV-2 cytopathic effect; higher = more antiviral protection, active = above 15
Conditions: 48 h

Measured: inhibition of SARS-CoV-2 cytopathic effect

COc1cc(Nc2nc3ccccc3nc2NS(=O)(=O)c2ccc(NC(=O)c3ccc(C)c(OC)c3)cc2)cc(OC)c1
inactive: 1 nM 1.14% | 8.33 nM 4.37% | 100 nM 1.01% | 833.33 nM -1.67% | 10000 nM 0.57%

Cc1ccc(NC(=O)c2ccc(CN3CCN(C)CC3)cc2)cc1Nc1nc(-c2cccnc2)cs1 [masitinib]
inactive: 1 nM 1.41% | 8.33 nM 0.48% | 100 nM 1.05% | 833.33 nM 1.93%
active: 10000 nM 44.8%

Cc1cccc(C(C)c2c[nH]cn2)c1C (stereo not given) [medetomidine]
inactive: 1 nM 0.12% | 8.33 nM -1.31% | 100 nM -1.87% | 833.33 nM -1.95% | 10000 nM -1.68%

CC[C@@]1(O)C(=O)OCc2c1cc1n(c2=O)Cc2cc3cc(O)ccc3nc2-1 [10-hydroxycamptothecin]
inactive: 1 nM -0.65% | 8.33 nM -0.13% | 100 nM -3.85% | 833.33 nM -12.8% | 10000 nM -13.8%

N#Cc1cc(F)cc(-c2nc(-c3ccc(F)cn3)no2)c1
inactive: 1 nM 0.6% | 8.33 nM 2.48% | 100 nM 1.15% | 833.33 nM -0.25% | 10000 nM 2.97%

C[C@@H]([C@@H](O)c1ccc(O)cc1)N1CCC(O)(c2ccccc2)CC1 [traxoprodil]
inactive: 1 nM 4.34% | 8.33 nM -0.79% | 100 nM -2.83% | 833.33 nM 1.39% | 10000 nM -1.06%

C[C@H](NCc1ccc(OCc2cccc(F)c2)cc1)C(N)=O [safinamide]
inactive: 1 nM 4.62% | 8.33 nM 5.34% | 100 nM 2.52% | 833.33 nM 0.07% | 10000 nM -0.48%

COc1cc(C(=O)N2CCC(N3CCN(C)CC3)CC2)ccc1Nc1ncc2c(n1)N(C)c1ccccc1C(=O)N2C
inactive: 1 nM 0.64% | 8.33 nM -0.23% | 100 nM 2.57% | 833.33 nM 1.89% | 10000 nM -6.43%

c1ccc2c(Cc3c[nH]c4ccccc34)c[nH]c2c1 [3,3'-diindolylmethane]
inactive: 1 nM 0.74% | 8.33 nM 0.3% | 100 nM 4.3% | 833.33 nM 4.76% | 10000 nM 3.8%

CC(C)(C)C1CCc2c(sc(NC(=O)c3ccco3)c2C(=O)O)C1 (stereo not given)
inactive: 1 nM 0.37% | 8.33 nM 3.15% | 100 nM 1.01% | 833.33 nM 0.8% | 10000 nM -2.29%

O=C(O)CCc1nc(-c2ccccc2)c(-c2ccccc2)o1 [oxaprozin]
inactive: 1 nM -1.4% | 8.33 nM -2.65% | 100 nM -0.38% | 833.33 nM -0.99% | 10000 nM 0.84%

COC(=O)[C@H](CC(C)C)NC(=O)[C@@H](N)CC(C)C [leucylleucine-methyl-ester]
inactive: 1 nM -2.04% | 8.33 nM 0.78% | 100 nM -1.7% | 833.33 nM -0.61% | 10000 nM -0.55%

CN1CC[C@@]2(C)c3cc(O)ccc3N(C)[C@@H]12 [eseroline-(-)]
inactive: 1 nM 0.81% | 8.33 nM 0.96% | 100 nM 2.54% | 833.33 nM 3.07% | 10000 nM 6.49%

CCNC1=Nc2ccc(Cl)cc2C(C)(c2ccccc2)O1 (stereo not given) [etifoxine]
inactive: 1 nM 2.81% | 8.33 nM 2.31% | 100 nM 0.13% | 833.33 nM 2.41% | 10000 nM -2.7%

Cc1cn(C[C@H](N)C(=O)O)c(=O)n(Cc2ccsc2C(=O)O)c1=O
inactive: 1 nM 1.18% | 8.33 nM 1.91% | 100 nM -1.21% | 833.33 nM 0.03% | 10000 nM 2.18%

CC(C)OC(=O)C(C)(C)Oc1ccc(C(=O)c2ccc(Cl)cc2)cc1 [fenofibrate]
inactive: 1 nM 4.02% | 8.33 nM 5.16% | 100 nM 3.28% | 833.33 nM -0.31% | 10000 nM 0.82%

CC(C)(C)C(=O)OCC(=O)[C@H]1CC[C@H]2[C@@H]3CCC4=CC(=O)CC[C@]4(C)[C@H]3CC[C@]12C [desoxycorticosterone-pivalate]
inactive: 1 nM -1.6% | 8.33 nM 0.71% | 100 nM -0.4% | 833.33 nM -0.12% | 10000 nM 0.98%

NC(=O)OCCCc1ccccc1 [phenprobamate]
inactive: 1 nM 0.89% | 8.33 nM 0.93% | 100 nM -0.42% | 833.33 nM -2.45% | 10000 nM -2.7%
